# Sampled rows, rich in hits. Any-hit rate of the full collection: about 1.9%.
# S1P3 antag: antagonists of human S1P3 receptor. inhibition, % at 4.98 µM. CHO S1P3 NFAT-BLA reporter, FRET fluorescence, antagonist mode. AID 485. 170,000 compounds, 0.27% hits. Q99500;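 active = inhibition above the plate cutoff, the mean inhibition of test wells on that plate plus 3 SD, cut at about 28% in these data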;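 also: cells challenged with S1P at its EC80 of 0.8 µM; blue over green emission ratio from cleaved BLA substrate after 4 h stimulation; 0% = S1P-stimulated wells and 100% = unstimulated DMSO-only wells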
# EP2 mod: modulators of human EP2 prostaglandin E2 receptor | P43116 | induction, % at 25 µM | EP2-expressing cells, cAMP HTRF FRET, PGE2 co-stimulation | AID 940 | 260,000 compounds, 0.83% hits;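 active = compounds whose cAMP rise, as percent of the full-agonist control response, exceeds 60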;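 also: rat C6 glioma line stably carrying human EP2 under a CMV promoter; the protocol text gives 20 µM as final concentration; 100% = response of wells given 1 µM PGE2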
# S1P4 ag: human S1P4 receptor agonism | O95977 | S1P4-expressing cell line, agonist reporter assay | 220,000 compounds, 0.35% hits | AID 1509 | activation, % at 4.98 µM; in the data active = activation above about 11%;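 also: 0% = DMSO vehicle and 100% = reference agonist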
# Target sequence (O95977 whole entry, looked up): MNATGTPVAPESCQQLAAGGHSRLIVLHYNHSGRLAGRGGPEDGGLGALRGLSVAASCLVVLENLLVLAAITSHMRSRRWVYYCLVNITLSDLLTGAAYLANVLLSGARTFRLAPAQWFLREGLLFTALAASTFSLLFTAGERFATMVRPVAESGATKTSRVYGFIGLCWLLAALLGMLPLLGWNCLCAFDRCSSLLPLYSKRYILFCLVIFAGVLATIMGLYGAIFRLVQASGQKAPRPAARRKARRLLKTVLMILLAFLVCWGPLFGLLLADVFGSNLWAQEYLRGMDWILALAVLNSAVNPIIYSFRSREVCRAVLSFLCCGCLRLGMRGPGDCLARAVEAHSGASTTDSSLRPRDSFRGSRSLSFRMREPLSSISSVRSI
# S1P4 antagonist: antagonists of human S1P4 receptor; O95977; S1P4-expressing cells, antagonist mode, reporter read-out; inhibition, % at 4.98 µM; 220,000 compounds, 0.26% hits; in the data active = inhibition above about 29%;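 also: 0% = wells stimulated with agonist and 100% = vehicle wells without agonist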
# PGE2 EP2 inh: inhibitors of human EP2 prostaglandin E2 receptor | P43116 | AID 1422 | 260,000 compounds, 0.52% hits | inhibition, % at 25 µM | C6 glioma cells expressing human EP2, cAMP TR-FRET; cells stimulated with saturating PGE2;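 active = percent inhibition above 40 after rounding to a whole number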;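 also: rat C6 glioma host cells with rolipram phosphodiesterase inhibitor present; the protocol text gives 20 µM as final concentration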
# Pf gametocyte: P. falciparum stage V gametocyte viability inhibition. inhibition, % at 10.9 µM. 150,000 compounds, 0.065% hits. P. falciparum stage V gametocytes, ATP luminescence, 24 h;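 active = inhibition above the mean plus 3 SD of compounds within the control limits, set per campaign, cut at about 38% in these data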;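 also: 0% = DMSO wells and 100% = medium only without gametocytes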
# EP2 confirm: EP2 receptor cAMP induction, counter-screens negative; shares compounds with EP2 mod; C6 glioma EP2 cells, cAMP HTRF induction; plus low (about EC15) PGE2 agonist; calls only at 20 µM (by protocol); 1,300 compounds, 47% hits;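 active = cAMP induction above 50% in the main assay while under 30% in all four parallel counter assays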;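 also: rat C6 glioma cells stably expressing human EP2 receptor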
# * hit, by the source's call; i = inactive; / = no result shown; + = active, no number.
SMILES,S1P3 antag,EP2 mod,S1P4 ag,S1P4 antagonist,PGE2 EP2 inh,Pf gametocyte,EP2 confirm
O=C(OCc1ccccc1Cl)c1ccccc1C(=O)c1ccccc1,/,82*,-1,-12,4,14,+
COC(=O)c1c(NC(=O)C2CC2)sc(C(=O)Nc2cccc(C)c2C)c1C,/,23,/,/,13,/,/
C=CCNC(=O)CSc1nnc(-c2ccccn2)n1-c1ccc(C)c(C)c1,/,12,/,/,11,/,/
COc1ccc(/C=C(/C(=O)c2cccs2)N2C=CC=CC2=C(C#N)C#N)cc1,9,-8,3,-18,31,-3,/
O=C(CSc1nnc(-c2ccc(Cl)cc2)n1Cc1ccco1)c1cccs1,20,70*,1,6,14,/,+
O=C(Nc1ccccc1N1CCCCC1)c1ccc(Cl)c([N+](=O)[O-])c1,-11,59,-1,-3,8,/,+
COc1ccc(-c2nc3ccccc3n2Cc2ccccc2)cc1,/,69*,3,-3,13,/,+
COCCN(CCOC)c1ncnc2c1cnn2-c1ccc(Cl)cc1,/,-3,-1,5,4,14,/
O=C(Nc1ccc2oc(-c3ccncc3)nc2c1)c1c(F)c(F)c(F)c(F)c1F,-3,15,-5,-12,14,/,/
Cc1nnc(C)n1/N=C/c1ccccc1,/,27,-2,-14,5,12,/
COc1ccccc1-c1nnc2sc(-c3cc4ccccc4o3)nn12,18,77*,2,-6,/,9,+
Cn1c(=O)[nH]c(=O)c2c1nc(N1CCCCCC1)n2Cc1cccc2ccccc12,/,66*,0,-19,-4,/,i
COc1ccc(C2/C(=C(/O)c3ccc(F)cc3)C(=O)C(=O)N2Cc2cccnc2)c(OC)c1 (stereo not drawn),/,15,/,/,14,/,/
C=CCc1cc(Cl)ccc1OCCOCCNC(C)CC (stereo not drawn),-5,-42,2,4,5,-6,/
N#Cc1nc(-c2ccc(OCc3ccccc3Cl)cc2)oc1NCCCn1ccnc1,-2,-38,0,-3,/,/,/
Cc1oc2c(c1CC(=O)NCc1nc(-c3ccccc3)no1)C(=O)CC(C)(C)C2,/,-4,/,/,15,/,/
CCCSc1nc(N2CCOCC2)c2c(c1C#N)CCCC2,/,66*,1,-8,15,/,+
Cc1c(C(=O)Nc2ccccc2)sc2ncn(CC(N)=O)c(=O)c12,/,-11,/,/,10,/,/
N#Cc1ccccc1N=C1CCCN1Cc1ccccc1,15,33,-4,5,12,2,/
CCCCNCC(=O)Nc1sc(C)c(C)c1C(=O)OCC,/,53,-2,-12,3,/,i
Cc1ccc(NC(=O)Cn2nnc(-c3cccnc3)n2)cc1C,/,-30,/,/,10,/,/
C/C(=C\c1ccc(C(=O)O)cc1)c1ccc2c(c1)C(C)(C)CCC2(C)C,/,53,/,/,18,/,+
O=C(O)c1csc(N/N=C/c2ccc(Br)cc2)n1,-16,73*,-1,-5,9,-1,i
CN(C)/N=C/C=C1\CCC/C(=C/c2cccs2)C1=O,1,-9,0,7,16,12,/
Cc1cccc(/N=C/c2c(O)cc(C)oc2=O)n1,-18,-2,-1,2,15,/,/
SMILES,S1P3 antag,EP2 mod,S1P4 ag,S1P4 antagonist,PGE2 EP2 inh,Pf gametocyte,EP2 confirm
O=C(CCN1C(=O)/C(=C/c2cccs2)SC1=S)NC1CCCCC1,/,8,/,/,14,/,/
CC1(C)Cc2c(c(N3CCOCC3)nc3oc(C(=O)c4ccccc4)c(N)c23)CO1,/,6,/,/,15,/,/
CCCC(=O)N1CCCC(c2nc(-c3cccs3)no2)C1 (stereo not drawn),/,76*,1,-11,12,/,i
COc1ccc(-n2c(COc3ccc(Cl)cc3)nnc2SCc2ccc(C#N)cc2)cc1,/,53,-1,-3,5,/,i
Fc1ccc(C(c2ccc(F)cc2)N2CCN(C/C=C/c3ccccc3)CC2)cc1,-7,46,-1,-3,8,/,i
CCn1c(=NC(=O)c2ccc(S(=O)(=O)N(C)C)cc2)sc2cccc(OC)c21,-15,76*,1,-6,12,-2,i
CCCC(=O)N1CCN(c2ccc(NC(=O)c3ccc(Br)o3)cc2)CC1,5,5,-2,-21,3,1,/
Cc1onc(-c2ccccc2Cl)c1-c1nc(-c2ccncc2)no1,/,65*,0,21,-2,/,i
CCN(CC)S(=O)(=O)c1ccc(-c2nnc(SCC(=O)N3CCCCC3)o2)cc1,/,-1,/,/,10,/,/
C=CCC1(C)C(=O)N(c2ccccc2)c2ccccc21 (stereo not drawn),-14,69*,2,-7,4,/,i
Cc1ccc(C2=Nc3ccccc3N=C(c3ccco3)C2)c(O)c1,/,32,0,-14,12,/,/
COC(=O)c1sc2nc(N3CCCCC3)c3c(c2c1N)CCCC3,/,74*,-2,-21,17,/,i
COc1ccc(-c2cc3nc4c(c(N5CCC6(CC5)OCCO6)n3n2)CCC4)cc1,12,37,2,-6,10,/,/
Cc1ccc(Cn2c(=O)n(Cc3ccco3)c(=O)c3ccccc32)cc1,-1,68*,1,-17,8,14,+
Cc1ccc(C)c(NC(=O)CSc2nnc(-c3ccncc3)n2C)c1,/,17,/,/,5,/,/
Cc1cccc(C)c1OCc1nnc(SCC(=O)Nc2nccs2)n1-c1ccccc1,17,51,-2,-31,-2,-1,i
CC1(C)Oc2ccc(C(=O)N3CCOCC3)cc2N(CC(=O)N2CCOCC2)C1=O,8,74*,0,-14,19,2,i
CCc1cc2ccc(C)cc2nc1SCC(=O)N1CCCC1,/,22,/,/,8,/,/
O=C(O)c1cc(-c2cccc([N+](=O)[O-])c2)nc2ccccc12,-16,5,2,-9,5,-12,/
Cc1cc(C)c(S(=O)(=O)N(C2=NCCS2)S(=O)(=O)c2c(C)cc(C)cc2C)c(C)c1,/,71*,-2,-1,16,-5,i
CCCNC(=S)N(Cc1cc2c(C)ccc(C)c2[nH]c1=O)C1CCCCC1,/,11,/,/,16,/,/
CC1CCCC(C)N1C(=O)c1ccccc1Nc1ccc(SC(F)F)cc1 (stereo not drawn),/,76*,-3,-15,3,-22,i
CCOC(=O)C1=C(C)OC(N)=C(C#N)C1c1cc2cc(CC)ccc2[nH]c1=O (stereo not drawn),/,-32,/,/,11,/,/
O=C(Nc1cc(S(=O)(=O)Nc2ccc(Cl)cc2)ccc1N1CCCCC1)c1ccc(F)cc1Cl,-5,76*,1,-8,8,0,+
O=C(CN1CCCCCC1)Nc1ccc(F)cc1F,/,10,/,/,3,/,/
c1ccc(-c2nn3c(C4CCCCC4)nnc3s2)cc1,/,73*,0,-6,3,27,+
O=C1c2ccccc2C(O)(O)[C@@]1(O)[C@]1(O)C(=O)c2ccccc2C1(O)O,/,-41,/,/,73*,/,/
COC(=O)C(C)(C)ONC(=O)Nc1ccccc1Br,8,-17,1,-9,5,12,/
